This is an account of results in ChEMBL document CHEMBL3988442, “University of Dundee, Small-Polar-MMV Screening Library” (2021).

In test [1] the target is T1, Aspartate--tRNA(Asp/Asn) ligase (Mycobacterium tuberculosis (strain ATCC 25618 / H37Rv)) (UniProt P9WFW3). Also: in the data most compounds retested in dose-response had high values.
T1 sequence (whole entry): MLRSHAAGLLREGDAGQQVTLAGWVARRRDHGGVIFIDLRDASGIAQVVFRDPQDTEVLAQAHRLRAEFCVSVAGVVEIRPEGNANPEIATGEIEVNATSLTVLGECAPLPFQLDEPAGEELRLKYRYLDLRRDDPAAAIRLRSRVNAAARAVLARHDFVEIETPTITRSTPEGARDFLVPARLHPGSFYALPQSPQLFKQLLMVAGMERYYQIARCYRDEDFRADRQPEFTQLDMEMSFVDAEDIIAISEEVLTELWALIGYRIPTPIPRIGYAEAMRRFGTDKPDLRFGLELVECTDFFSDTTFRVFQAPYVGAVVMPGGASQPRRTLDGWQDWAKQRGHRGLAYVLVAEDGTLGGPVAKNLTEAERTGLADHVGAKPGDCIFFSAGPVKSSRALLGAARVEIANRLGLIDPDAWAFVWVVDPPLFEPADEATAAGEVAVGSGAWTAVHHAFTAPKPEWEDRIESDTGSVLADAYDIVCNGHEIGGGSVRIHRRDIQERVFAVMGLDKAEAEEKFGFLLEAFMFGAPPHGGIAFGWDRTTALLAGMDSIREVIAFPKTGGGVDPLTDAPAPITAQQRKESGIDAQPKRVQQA
The test is described as follows: Assay for Asp RNA synthetase-1 from Mycobacterium tuberculosis. The arrangement: scale not given: direction of the effect not stated beside the values. The class given is functional. The conditions noted are these: 30 µM.

For test [2], the target named is Shiga toxin 2 (Escherichia coli O157:H7) (UniProt P09385+P09386). Description: E. coli 0.157:H7 Shiga Toxin SOP - stx2 screening assay. Set-up: scale not given: direction of the effect not stated beside the values. As to conditions: 30 µM. The test is classed as functional.

Molecules are shown by their SMILES.

Consider `Cc1cnn(CCNCc2nc(-c3ccccc3Cl)no2)c1`, for which the Percent Effect in test [1] was -2.88%; in test [2], -10.8%.

As to `Cn1ccnc1CN1CCN(c2ccc(C#N)cc2F)CC1`, the figures for the Percent Effect in test [1] and in test [2] were -2.39% and -29.4%, respectively.

With `Cc1ccccc1C1(CNc2nnc(C)c(C)c2C#N)CCOCC1`, the Percent Effect was 2.96% in test [1] and 18.2% in test [2].

Turning to `COc1ccc(C(=O)N2CCCC2c2ccco2)cc1OC` (centres undefined), the results for the Percent Effect in test [1] and in test [2] were -3.37% and -11.3%, respectively.

As to `CCc1ncc2c(n1)CN(Cc1nc(-c3ccsc3)oc1C)CC2`, the Percent Effect in test [1] was determined as 2.25%; in test [2], 25.2%.

Regarding `CCn1ncc(NC(=O)c2cc(C3CC3)nc3c2c(C)nn3C)c1C`, the Percent Effect was -1.99% in test [1] and -23% in test [2].

Turning to `COc1cccc(-n2c(C)cc(C(=O)O)c2C)c1`, the Percent Effect in test [1] is -3.77%; in test [2] it was 5.95%.

`CC(C)(CNC(=O)CCOc1cccc(F)c1)C(N)=O`: the Percent Effect is -0.256% in test [1] and 29.6% in test [2].

As for `CN(C)c1ncccc1CNS(=O)(=O)c1ccccc1F`, the Percent Effect in test [1] was 4.63%; in test [2], -24.7%.

With `COCC(=O)N1CCC2(CC1)COCCN2CCN(C)C`, the figures for the Percent Effect in test [1] and in test [2] were 3.2% and -1.86%, respectively.

With `COc1ccccc1CC(=O)N1CCC(NCc2cccnc2)CC1`, the Percent Effect in test [1] is 1.11%; in test [2] it was 22.4%.

With `CC(=O)N1CCN(C(=O)CCCc2nc(C(C)C)no2)CC1`, the Percent Effect in test [1] is 5.17%; in test [2], -7.36%.

On to `CCN(Cc1ccco1)C(=O)NCc1nnc2n1CCC2`, for which the Percent Effect in test [1] is 0.859%; in test [2], -4.02%.

For `CCOc1ccc(N2CCCN=C2NC(=O)c2cccc(Cl)c2)cc1`, the Percent Effect in test [1] is 9.12%; in test [2], -69.6%.

As to `CS(=O)(=O)N1CCc2nc(NC(=O)Nc3c(F)cccc3F)sc2C1`, the Percent Effect is -4.11% in test [1] and 4.52% in test [2].

As for `Cc1nc(C2CCCN(C(=O)c3ccc(OCC4CC4)cc3)C2)no1` (centres undefined), the results for the Percent Effect in test [1] and in test [2] were -8.26% and -5.46%, respectively.

Turning to `CSc1ncccc1C(=O)N1C[C@H]2CC[C@@H]1CN(c1cnccn1)C2`, the Percent Effect in test [1] was 7.16%; in test [2] it was -42.6%.

As for `O=C(c1ccc2c(c1)COC2)N1CCC(Nc2cccnn2)CC1`, the Percent Effect in test [1] is -1.3%; in test [2], -8.52%.

For `CCOCCn1nc(C)cc1C(=O)N1CCOCC(CO)C1` (centres undefined), the Percent Effect is -1.08% in test [1] and -28% in test [2].

In the case of `CN(C)c1cc(CNC(=O)c2ccc(F)cc2F)ccn1`, the figures for the Percent Effect in test [1] and in test [2] were -4.92% and -51.7%, respectively.

As to `CC(C)N(C)C(=O)C1=NOC2(CCN(C(=O)c3ccccn3)C2)C1` (centres undefined), the results for the Percent Effect in test [1] and in test [2] were 2.07% and 3%, respectively.

In the case of `COCCNC(=O)Cn1nc(C(C)C)c2cnn(C(C)(C)C)c2c1=O`, the Percent Effect in test [1] was -1.87%; in test [2] it was 5.6%.

As to `CSCCC(=O)N1CCCC1c1ccsc1` (centres undefined), the Percent Effect in test [1] turned out to be 2.62%; in test [2] it was 4.03%.

Turning to `CN(C)CCCn1ccnc1C1CCCN(c2cc(N)ncn2)C1` (centres undefined), the Percent Effect was -0.232% in test [1] and 1.04% in test [2].

In the case of `Cc1ccc(CN2CCOC3(COCCN(CCN(C)C)C3)C2)o1` (centres undefined), the Percent Effect in test [1] is 5.87%; in test [2], -4.4%.

Turning to `CN(C)C(=O)N1C[C@@H]2CC[C@H](C1)N(C(=O)CCCn1cncn1)C2`, the Percent Effect in test [1] was found to be 1.35%; in test [2] it was 4.19%.

On to `CCc1cnc(N)nc1NCCN1CCCCC1`, for which the Percent Effect in test [1] is 0.268%; in test [2], -30.3%.

In the case of `Cc1cc(C(=O)N2CCCCC2c2nc(C)cs2)[nH]n1` (centres undefined), the Percent Effect in test [1] is -5.22%; in test [2] it was -15.7%.

`CNc1cc(CNC(=O)c2ccccn2)nc(-c2ccncc2)n1`: the values for the Percent Effect in test [1] and in test [2] were -1.21% and 5.89%, respectively.

`CC(=O)Nc1nc(C(=O)NC(C)c2ccc(F)cc2)cs1` (centres undefined): the Percent Effect in test [1] was -3.46%; in test [2], 26.2%.

In the case of `CCNC(=O)c1ccc2c(c1)nc1n2CCN(Cc2ccco2)C1`, the Percent Effect is 3.83% in test [1] and -56% in test [2].

Regarding `Cc1cc(C2CCCN2CC(=O)N(CCC#N)c2ccccc2F)on1` (centres undefined), the figures for the Percent Effect in test [1] and in test [2] were 3.09% and 0.491%, respectively.

In the case of `COc1cn(-c2ccccc2)nc1C(=O)NCCCN1CCCC(C)C1` (centres undefined), the Percent Effect in test [1] is -1.18%; in test [2], 7%.

With `O=c1oc(-c2ccc(F)cc2)nn1CN1CCN(C2CCCC2)CC1`, the Percent Effect in test [1] was 0.546%; in test [2] it was -2.79%.

With `Cc1nc(CN2C(=O)C[C@@H]3[C@@H]2CCN3C(=O)C2CCOCC2)cs1`, the Percent Effect was -2.3% in test [1] and -52.6% in test [2].

For the compound `CCN(Cc1ccc(OC)c(F)c1)C(=O)c1ccc(C)[nH]c1=O`, the Percent Effect in test [1] is -0.589%; in test [2], 30.6%.

For the compound `NC[C@H]1CC[C@H](C(NC(=O)c2ccccc2)c2ccccn2)CC1` (some centres undefined), the Percent Effect in test [1] is 1.63%; in test [2], -25.2%.

As for `O=S(=O)(CCNC1CCc2ncnn2C1)c1ccccc1` (centres undefined), the Percent Effect in test [1] is 1.06%; in test [2], -24.1%.

Turning to `Cc1noc(C(C)C)c1C(=O)NCCCN1CCCC1`, the results for the Percent Effect in test [1] and in test [2] were 5.49% and -21.7%, respectively.

As to `COc1ccccc1CN1CC[C@H]2C[C@@H](C(=O)N3CCCC3)O[C@H]2C1`, the figures for the Percent Effect in test [1] and in test [2] were 0.335% and -13.2%, respectively.

Take `Cc1nsc(NC(=O)N2CCC(C(C)(C)O)CC2)n1`: the Percent Effect in test [1] is 0.0141%; in test [2] it was -27.4%.

As for `CN(C)CC1CN(Cc2cccc(C(=O)N(C)C)c2)CCO1` (centres undefined), the Percent Effect in test [1] is -3.06%; in test [2], -24.2%.

For the compound `Cc1ccc(F)c(OC2(C(=O)O)CCN(C(=O)N3CCCC3)CC2)c1`, the Percent Effect in test [1] was -1.17%; in test [2], -2.51%.

For `Cc1oncc1C(=O)NCc1cc(=O)n2c(n1)CN(C)CCC2`, the Percent Effect in test [1] was 16%; in test [2] it was -2%.

`CN(C)CC1CN(CCOc2cccc(C#N)c2)CCO1` (centres undefined): the Percent Effect in test [1] is -0.815%; in test [2], 15.6%.

As to `CC1(NC(=O)Cc2csc(C(C)(C)C)n2)CCS(=O)(=O)C1` (centres undefined), the Percent Effect in test [1] is -6.9%; in test [2] it was -10.1%.

Take `Cc1cccc(-c2ccc(C(=O)NCCN(C)C3CC3)c(=O)[nH]2)c1`: the results for the Percent Effect in test [1] and in test [2] were 4.25% and 19.3%, respectively.
